Records with an inconclusive call do not appear. A call without a number means that no potency is given here. Calls of active or inactive are those of the source. The call rests on the fitted dose curve; in most records, active means well fitted inhibition curve with a large enough effect; inconclusive means small, poorly fitted or top-dose-only effect; inactive means no such curve, though single readings can be large or run the other way. *1 amine or outer side, *2 acyl side, *3 side chain or, on linkers, in order; H or OH if unused. Where a SMILES comes first, the peptide text is derived from it. Bridges are numbered along the chain shown (N, C = ends). [ ]: non-standard residue; d: D form. The star is where a group is joined. ξ: configuration not given here. X10 = NC1=NCCC(C(N[*:1])C(=O)[*:2])N1; ΔAla(3-NHCONH2) = NC(=O)NC=C(N)C(=O)O; ξβ3hOrn = NCCCC(N)CC(=O)*; Dap = NC[CH](N)C(=O)O
experiment: Primary qHTS for inhibitors of nuclear receptor binding SET domain protein 2 (NSD2) in an RCH-ACV wild type WT cells (2C) (AID 1645877); settings: RCH-ACV (leukaemia line) NSD2 WT (2C) viability, CellTiter-Glo, 72 h; series mostly up to 44.9 µM; further: nearly all actives have a fitted effect of over 70% in size

Q: For `CC(=O)OCC(=O)Nc1cc(C#N)cc(NC(=O)COC(C)=O)c1Cl`, which Potency is on record?
A: Its Potency is “inactive”.

Q: Which Potency does the source give for `O=C(O)C1CCC1` here?
A: Its Potency is “inactive”.

Q: With `CCC(=O)O[C@H]1[C@H](O[C@@H]2[C@@H](C)[C@H](O[C@H]3C[C@@](C)(OC)[C@@H](O)[C@H](C)O3)[C@@H](C)C(=O)O[C@H](CC)[C@@](C)(O)[C@H](O)[C@@H](C)C(=O)[C@H](C)C[C@@]2(C)O)O[C@H](C)C[C@@H]1N(C)C` as the compound, how does the Potency read?
A: Its Potency is “inactive”.

Q: For `COCCOCC(OC)OC`, which Potency is on record?
A: Its Potency is “inactive”.

Q: Which Potency does the source give for `Nc1ncnc2nc[nH]c12` here?
A: The Potency was “inactive”.

Q: Which Potency does the source give for `O=C(O)[C@@H](O)[C@H](O)[C@H](O)[C@@H](O)C(=O)O` here?
A: The Potency was “inactive”.

Q: Which Potency does the source give for `CCOC(=O)CN1CCCC1=O` here?
A: The Potency was “inactive”.

Q: With `NCCCC(N)CC(=O)NCC1NC(=O)C(CO)NC(=O)C(N)CNC(=O)C(C2CCN=C(N)N2)NC(=O)C(=CNC(N)=O)NC1=O` (stereo not drawn) (H-[Dap]S[Dap](ξβ3hOrn)[ΔAla(3-NHCONH2)][X10]; lactam 1-C; configuration not given here) as the compound, how does the outcome read?
A: The outcome was “inactive [at 0.588 µM]”.

Q: With `CC(=O)N(CC(=O)N(C)C)c1ccccc1` as the compound, how does the Potency read?
A: The Potency was “inactive”.

Q: Which Potency does the source give for `CCCCCC1Nc2cc(C(F)(F)F)c(S(N)(=O)=O)cc2S(=O)(=O)N1` (stereo not given) here?
A: Its Potency is “inactive”.

Reference: PubChem BioAssay (NCATS)
